# YB-1 expression = YB-1 expression inhibition | U2OS, qRT-PCR YB-1 vs CDIP delta delta Cp, 16 h; stronger effect = higher value; zero = DMSO, each unit about twofold | delta delta Cp (YB-1 minus CDIP) (test concentration not listed) | hit rate 0.37% among 30,000 | AID 434959;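 active means delta delta Cp rounded down to an integer at or above 3, about 3 SD of DMSO wells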;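 further: higher means less YB-1 transcript or more CDIP transcript relative to DMSO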
# U2OS ROS induce = cancer cell ROS induction | ROS induction (% of piperlongumine), % at 10 µM | hit rate 2% among 46,000 | U2OS ROS induction, H2DCF-DA fluorescence; in the data active means ROS induction above about 79%, passing the limit was not always enough;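 further: 0% = DMSO vehicle median and 100% = reference compound median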
# * marks the source's active call; other numbers are inactive results; ? = inconclusive; nt = no result shown. The list is not random: actives were taken first. Their share in the collection is about 2.3%.
SMILES,YB-1 expression,U2OS ROS induce
CCOC(=O)c1ccc(Nc2nnc(CSc3nc(C)cc(C)n3)s2)cc1,nt,5
COc1ccc(NC(=O)COc2ccc3ccccc3c2Br)c([N+](=O)[O-])c1,nt,-4
CC(C)NC(=O)N(C)C[C@@H]1Oc2ccc(NC(=O)NC3CCCCC3)cc2CC(=O)N([C@H](C)CO)C[C@@H]1C,0.088,-8
Cc1ccc(-c2nc(S(=O)(=O)c3ccc(F)cc3)c(NCc3ccco3)o2)cc1,nt,6
COc1ccccc1N1CCN(CCNC(=O)Nc2cccc(C)c2C)CC1,nt,-9
S=c1[nH]ccn1CCc1ccccc1,-0.29,0
C[C@H](CO)N1C[C@H](C)[C@H](CN(C)C(=O)Nc2cccc3ccccc23)Oc2ncc(-c3cc4ccccc4o3)cc2C1=O,0.48,115*
COc1ccc(C)cc1NC(=O)CSc1nnc(-c2ccc(Cl)c(Cl)c2)n1C,nt,9
COC(=O)C1=C(O)CSC1=Nc1cccc(C(F)(F)F)c1,nt,13
Cc1noc(C)c1NC(=O)Nc1ccc2c(c1)C(=O)N([C@H](C)CO)C[C@H](C)[C@H](CN(C)Cc1ccc(Cl)c(Cl)c1)O2,0.22,-11
C[C@H]1CN([C@@H](C)CO)C(=O)c2cccc(NS(=O)(=O)c3ccccc3)c2O[C@@H]1CN(C)S(=O)(=O)c1ccc(F)cc1,0.16,-7
COC(=O)C1(Cc2ccc(O)c(CC=C(C)C)c2)OC(=O)C(OC)=C1c1ccc(O)c(O)c1 (configuration not stated),0.21,0
COc1ccc(S(=O)(=O)Nc2ccc3c(c2)C(=O)N([C@H](C)CO)C[C@@H](C)[C@@H](CN(C)S(=O)(=O)c2c(C)noc2C)O3)cc1,0.039,2
Cc1noc(C)c1NC(=O)N(C)C[C@H]1Oc2ccc(NC(=O)Nc3ccc(F)cc3)cc2C(=O)N([C@@H](C)CO)C[C@@H]1C,0.045,-6
C[C@@H]1CN([C@H](C)CO)C(=O)c2cc(NC(=O)Nc3ccc(F)cc3)ccc2O[C@@H]1CN(C)C(=O)NC1CCCCC1,0.23,-3
COc1ccc(C)cc1S(=O)(=O)N1CCCC(C(=O)Nc2cccc(SC)c2)C1 (configuration not stated),nt,3
C[C@H](CO)N1C[C@H](C)[C@H](CN(C)Cc2ccc3c(c2)OCO3)Oc2ccc(NC(=O)Nc3ccccc3)cc2C1=O,0.49,-3
C[C@@H]1CCCCO[C@@H](CN(C)Cc2ccccc2)[C@@H](C)CN([C@H](C)CO)C(=O)c2cc(NC(=O)c3ccccc3)ccc2O1,0.084,184*
C[C@@H]1CN([C@H](C)CO)C(=O)Cc2cc(NC(=O)Cc3ccccc3)ccc2O[C@@H]1CN(C)Cc1ccc(-c2ccccc2)cc1,0.28,203*
COc1ccc([Si](C)(C)[C@H]2[C@H](CCO)O[C@@]3(C(=O)N(Cc4ccccc4)c4ccc(N5CCOC5=O)cc43)[C@@H]2C)cc1,0.027,36
C[C@H](CO)N1C[C@H](C)[C@H](CN(C)C(=O)Nc2ccccc2)Oc2ccc(NS(=O)(=O)c3ccc(Cl)cc3)cc2CC1=O,-0.059,-5
COc1ccc([Si](C)(C)[C@H]2[C@H](CCO)O[C@@]3(C(=O)N(Cc4ccc(NC(C)=O)cc4)c4ccccc43)[C@@H]2C)cc1,0.092,36
CN1CCN(S(=O)(=O)c2ccc(Br)cc2)CC1,-0.023,9
Cc1ccc(S(=O)(=O)Nc2cccc3c2O[C@@H](CN(C)C(=O)Nc2ccc(C(F)(F)F)cc2)[C@@H](C)CN([C@H](C)CO)C3=O)cc1,-0.21,8
CCNC(=O)N1c2ccc(CC)cc2C(C)=CC1(C)C,nt,-12
SMILES,YB-1 expression,U2OS ROS induce
Cc1ccc(S(=O)(=O)N(C)C[C@@H]2Oc3ccc(NS(=O)(=O)c4ccc(Cl)cc4)cc3CC(=O)N([C@@H](C)CO)C[C@@H]2C)cc1,0.12,14
C[C@H](CO)N1C[C@H](C)[C@H](CN(C)S(C)(=O)=O)Oc2c(NC(=O)c3cnccn3)cccc2C1=O,4.7*,-8
CCn1c(SCC(=O)c2ccc(Br)cc2)nnc1-c1ccncc1,nt,0
CC1=N/C(=C\c2sccc2C)C(=O)O1,-0.21,94*
C[C@@H]1CN([C@H](C)CO)C(=O)Cc2cc(NC(=O)C3CC3)ccc2O[C@@H]1CN(C)Cc1ccc(Cl)c(Cl)c1,-0.23,164*
C=C(C(=O)O[C@H]1C/C(C)=C\CC/C(CO)=C\[C@H]2OC(=O)C(=C)[C@H]12)C(O)CO (some centres not stated),0.93,-6
C[C@@H]1CCCCO[C@H](CN(C)S(=O)(=O)c2ccccc2)[C@@H](C)CN([C@H](C)CO)C(=O)c2cc(NC(=O)Nc3ccc(C(F)(F)F)cc3)ccc2O1,0.063,80*
S=c1[nH]nc(CCCc2n[nH]c(=S)o2)o1,-0.057,1
C[C@H]1CN([C@@H](C)CO)C(=O)c2cccc(NS(=O)(=O)c3ccc(Cl)cc3)c2O[C@H]1CN(C)Cc1ccc(Oc2ccccc2)cc1,-0.26,12
CCOC(=O)c1cnc2c(cnn2CC)c1NN=C(C)C,4.9*,7
C/C=C/[C@@H](CCn1cc([C@H](O)c2ccccc2)nn1)[Si](C)(C)c1ccc(OC)cc1,0.14,3
O=C(c1ccco1)N1N=C2c3ccccc3CCC2C1c1ccc(F)cc1 (configuration not stated),-0.013,85*
COC(=O)COc1ccc(NC(=O)c2ccc(OC)c([N+](=O)[O-])c2)cc1,nt,118*
C[C@H]1CN([C@@H](C)CO)C(=O)c2cc(NC(=O)C3CCCCC3)ccc2O[C@@H]1CN(C)Cc1ccc(-c2ccccc2)cc1,-0.24,?
CC(=O)Oc1ccc2cc(-c3nc4c(s3)CCc3ccccc3-4)c(=O)oc2c1,nt,129*
COC(=O)C1c2c(oc3cc(CO)cc(O)c3c2=O)C=CC1O (configuration not stated),0.37,137*
CSc1ccc(-c2cc(=O)c3ccccc3o2)cc1,nt,31
COc1ccc(NC(=O)COc2ccccc2[N+](=O)[O-])cc1Cl,nt,-3
Cc1noc(C)c1NC(=O)N(C)C[C@H]1Oc2ccc(NS(=O)(=O)c3ccccc3)cc2C(=O)N([C@H](C)CO)C[C@H]1C,0.19,2
CCOc1ccc(S(=O)(=O)NCc2ccccc2)cc1-c1nc2c(C(C)(C)C)nn(C)c2c(=O)[nH]1,-0.45,201*
COCCOC(=O)N1C(=O)[C@@]2(c3ccccc31)[C@H](c1ccccc1OCCO)N1[C@H](c3ccccc3)[C@H](c3ccccc3)OC(=O)[C@H]1[C@@H]2C(=O)N1CCN(c2ncccn2)CC1,-0.065,111*
COc1ccc(Br)cc1C1SCCN1S(=O)(=O)c1ccc(Cl)c(Cl)c1 (configuration not stated),nt,4
CCN1/C(=C/C2=CC(=O)CC(C)(C)C2)Sc2ccccc21,0.21,164*

# Assay outcomes as filed in PubChem BioAssay.
